Test results taken from PubChem BioAssay (NCATS).
Records with an inconclusive call do not appear. Where a call stands in place of a potency, no number is given. Calls of active or inactive are those of the source. Unless noted, calls come from the whole dose curve; as a rule, active = well fitted curve in the direction sought with a large enough effect; inconclusive = small, poorly fitted or top-dose-only effect, or another doubt; inactive = no such curve, though single readings can be large; an effect the other way counts as inactive or inconclusive.

Assays:
[1] = target: Aldehyde dehydrogenase, mitochondrial (Homo sapiens) (UniProt P05091); assay: qHTS for Inhibitors of the Aldehyde Dehydrogenase Family (ALDH2) Confirmatory screens (AID 2061303; active = well fitted inhibition curve with a large enough effect; title and protocol of this record describe different tests; note: nearly all actives have a fitted effect of over 45% in size; note: potency is the fitted concentration of half-maximal effect)
[2] = qHTS for Inhibitors of the Aldehyde Dehydrogenase Family (ALDH1A2, ALDH1A3, ALDH2, ALDH3A1) (AID 2061307); note: nearly all actives have a fitted effect of over 50% in size; for potency: test system not described further here; potency is the fitted concentration of half-maximal effect
[3] = target: Retinal dehydrogenase 2 (Homo sapiens) (UniProt O94788); assay: qHTS for Inhibitors of the Aldehyde Dehydrogenase Family (ALDH1A2) Confirmation screens (AID 2061314); note: nearly all actives have a fitted effect of over 65% in size; note: potency is the fitted concentration of half-maximal effect
[4] = target: Aldehyde dehydrogenase 1A1 (Homo sapiens) (UniProt P00352); assay: qHTS for Inhibitors of the Aldehyde Dehydrogenase Family (ALDH1A1) Confirmatory screens (AID 2061316); note: nearly all actives have a fitted effect of over 65% in size; note: potency is the fitted concentration of half-maximal effect
[5] = target: Retinaldehyde dehydrogenase 3 (Homo sapiens) (UniProt P47895); assay: qHTS for Inhibitors of the Aldehyde Dehydrogenase Family (ALDH1A3) Primary screen (AID 2061315)
[6] = target: Aldehyde dehydrogenase, mitochondrial (Homo sapiens) (UniProt P05091); assay: qHTS for Inhibitors of the Aldehyde Dehydrogenase Family (ALDH2) Primary screen (AID 2061308); note: nearly all actives have a fitted effect of over 55% in size; note: potency is the fitted concentration of half-maximal effect
[7] = target: Retinaldehyde dehydrogenase 3 (Homo sapiens) (UniProt P47895); assay: qHTS for Inhibitors of the Aldehyde Dehydrogenase Family (ALDH1A3) Confirmatory screens (AID 2061311); note: nearly all actives have a fitted effect of over 60% in size; note: potency is the fitted concentration of half-maximal effect

Row | SMILES | Potency [1] | Potency [2] | Potency [3] | Potency [4] | Potency [5] | Potency [6] | Potency [7]
1 | COc1ccnc(NC(=S)N2CCN(c3ccccc3C(F)(F)F)CC2)c1 | inactive | 14.1 µM (active) | 11.3 µM (active) | 5.65 µM (active) | – | – | –
2 | O=C(OCC#CCSc1nnc(-c2ccco2)o1)c1ccc(F)cc1 | 15.9 µM (active) | inactive | – | 8.96 µM (active) | inactive | – | –
3 | OCc1ccc(-c2ccc3ncnc(N4CCOCC4)c3c2)o1 | 11.3 µM (active) | 1 µM (active) | – | 3.18 µM (active) | inactive | – | –
4 | O=S1(=O)N=C(Oc2ccccc2Br)c2ccccc21 | inactive | inactive | – | – | inactive | – | –
5 | O=C(O)c1ccccc1SC1=NS(=O)(=O)c2ccccc21 | inactive | inactive | inactive | inactive | inactive | – | –
6 | Cc1ccc(OCCn2c(CCNC(=O)c3ccc([N+](=O)[O-])cc3)nc3ccccc32)cc1 | 22.5 µM (active) | inactive | inactive | 17.9 µM (active) | inactive | – | –
7 | Cc1ccc2nc3sc(C(=O)N4CCN(C)CC4)cc3cc2c1 | inactive | – | 10.1 µM (active) | – | – | inactive | 22.5 µM (active)
8 | N#Cc1cccc(N2CCN(Cc3ccc(F)c(Cl)c3F)CC2)n1 | 15.8 µM (active) | 4.58 µM (active) | – | 14.5 µM (active) | – | – | –
9 | COc1cc(Nc2nc(-c3ccncc3)nc3ccccc23)ccc1N1CCN(C)CC1 | inactive | – | – | – | – | inactive | –
10 | CCCCc1ccc(NC(=O)CSc2nc3ccccc3nc2N2CCOCC2)cc1 | inactive | inactive | – | inactive | – | – | –
11 | CS(=O)(=O)c1ccc(C(=O)OCC(=O)N2Cc3ccccc3C2)cc1[N+](=O)[O-] | inactive | – | 7.98 µM (active) | – | inactive | inactive | 28.2 µM (active)
12 | COc1cccc(Cc2nc3ccccc3nc2SCC(=O)N2CCN(c3ccccc3)CC2)c1 | inactive | inactive | inactive | inactive | – | – | –
13 | Cc1ccnc(NC(=S)N2CCN(C)CC2)c1 | inactive | inactive | inactive | 20.1 µM (active) | – | – | –
14 | CC(=O)/C=C1/C(=O)N(C)c2ccccc21 | inactive | inactive | 14.2 µM (active) | 4 µM (active) | – | – | –
15 | CC(C)(C)OC(=O)N1CCN(c2ccc(NCc3cnc(-c4ccc(C#N)cc4)s3)cc2)CC1 | 1.79 µM (active) | 2.83 µM (active) | inactive | 11.3 µM (active) | inactive | – | –
16 | Cc1cc(-c2nnc3n2CCCCC3)c(C)n1-c1ccc(Br)cc1 | inactive | inactive | – | 12.7 µM (active) | inactive | – | –
17 | COc1cc(N2C(=O)c3ccccc3C2=O)c2ncccc2c1 | inactive | inactive | – | inactive | – | – | –
18 | O=C(Cn1nc(-c2ccc(F)cc2)ccc1=O)NCCc1ccccc1 | inactive | inactive | – | inactive | inactive | – | –
19 | COc1ccc(NC(=O)O[C@@H]2CO[C@H]3[C@@H]2OC[C@@H]3n2nnnc2SCc2ccco2)cc1 | inactive | 12.9 µM (active) | – | 10.2 µM (active) | – | – | –
20 | CN1CCN(c2nn3c(=O)c4ccccc4nc3s2)CC1 | inactive | – | – | – | – | inactive | 8.96 µM (active)
21 | Cc1ccc(C(=O)NC2CCN(Cc3cccc(-c4cccc(C)c4)c3)CC2)cc1 | inactive | inactive | inactive | inactive | – | – | –
22 | N#Cc1ccc(-c2ccc(CNc3ccc(N4CCN5CCCCC5C4)cc3)o2)cc1 (stereo not given) | 0.0252 µM (active) | 0.449 µM (active) | inactive | 8.96 µM (active) | inactive | – | –
23 | COc1cc2c(cc1O)C(c1ccc(O)cc1)C(C)C(C)C2 (stereo not given) | inactive | – | – | – | – | inactive | –
24 | O=C(Nc1ccc(Cl)c(Cl)c1)Nc1cccc(-c2ccncc2)n1 | inactive | inactive | inactive | inactive | inactive | – | –
25 | Cc1ccc(S(=O)(=O)c2ccc([N+](=O)[O-])cn2)cc1 | 2 µM (active) | – | 1.13 µM (active) | 0.634 µM (active) | – | 2 µM (active) | 4.47 µM (active)
26 | CCOc1ccccc1-c1nnc2n1N=C(c1cccc(OC)c1)CS2 | inactive | – | inactive | – | inactive | inactive | inactive
27 | O=C(/C=C/c1ccc([N+](=O)[O-])o1)Nc1cccc([S+](=O)([O-])Nc2ccccc2F)c1 | inactive | – | 7.98 µM (active) | 7.98 µM (active) | inactive | inactive | inactive
28 | CCOC(=O)C1CCN(c2nc(-c3ccc(Br)cc3)cs2)CC1 | inactive | – | inactive | inactive | inactive | inactive | inactive
29 | NC(=O)N1CCN(c2nc(-c3ccc(Br)cc3)cs2)CC1 | inactive | – | inactive | inactive | inactive | inactive | inactive
